From PubChem BioAssay AID1851 (National Center for Advancing Translational Sciences (NCATS), 2009)
Values joined by “and” are separate entries in the source; they are usually repeats but may differ in a detail not shown here. Equal values may be shown once. Among all 16,000 compounds or so, about 2,600 (16%) were called active. Another 20% or so got no clear call; they are omitted. The call rests on the fitted dose curve; in most records, active means well fitted curve in the direction sought with a large enough effect; inconclusive means small, poorly fitted or top-dose-only effect, or effect the other way; inactive means no such curve, though single readings can be large or run the other way. A selection follows. Where a structure was tested more than once in an assay, its records may differ in their call.

Target: Cytochrome P450 2D6 (Homo sapiens) (UniProt P10635)
Sequence (P10635 whole entry, looked up): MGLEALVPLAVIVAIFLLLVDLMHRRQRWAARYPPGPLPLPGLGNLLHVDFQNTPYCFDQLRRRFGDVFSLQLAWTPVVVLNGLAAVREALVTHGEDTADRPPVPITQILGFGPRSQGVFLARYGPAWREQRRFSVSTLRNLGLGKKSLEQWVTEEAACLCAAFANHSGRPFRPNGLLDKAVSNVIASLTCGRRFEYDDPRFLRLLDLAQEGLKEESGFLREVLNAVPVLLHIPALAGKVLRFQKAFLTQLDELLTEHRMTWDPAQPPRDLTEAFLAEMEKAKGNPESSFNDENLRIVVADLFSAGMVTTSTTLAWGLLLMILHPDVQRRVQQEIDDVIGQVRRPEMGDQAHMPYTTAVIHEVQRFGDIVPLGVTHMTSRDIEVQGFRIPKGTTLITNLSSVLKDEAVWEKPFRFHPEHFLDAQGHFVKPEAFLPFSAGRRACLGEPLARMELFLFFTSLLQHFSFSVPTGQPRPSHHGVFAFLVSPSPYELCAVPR
Assay: Cytochrome panel assay with activity outcomes
Details: recombinant CYP, pro-luciferin dealkylation, luminescence, p450-cyp2d6; series mostly up to 57.1 µM
On the % scale 0 is the no-effect control and ±100 the full control effect.

SMILES | AC50 | activity, negative = inhibition
COc1c(O[C@H]2O[C@@H](CO)[C@@H](O)[C@@H](O)[C@@H]2O)cc2c(c1OC)-c1ccc(SC)c(=O)cc1[C@H](NC(C)=O)CC2 | inactive | 
O=c1[nH][nH]c(C(F)(F)F)c1C=Nc1ccccc1 | inactive | 
O=C(Cn1nnc2ccccc21)N/N=C\C=C\c1ccccc1 | inactive | 
CCN(CC)S(=O)(=O)c1ccc2c(c1)nc(SCC(=O)N1CCOCC1)n2-c1ccccc1OC | inactive | 
COc1ccccc1CN1CC[C@@]2(CCCN(C(=O)c3c(C)noc3C)C2)C1 | inactive | 
CN(C)c1ncc2nc(-c3cccs3)c(=O)n(CCc3ccccc3)c2n1 | inactive | 
COc1cccc([C@@H]2Oc3ccc(OC)cc3/C(=N/O[C@@H](C)CN3CCCc4nc(C)c(C)cc43)[C@@H]2O)c1 | 3.98 µM (active) | 
COC(=O)[C@@]1(Cc2ccc(OC)cc2)[C@@H]2[C@@H](CC(=O)[C@H]2CC(=O)C(=O)N2CCCC2)CN1C(=O)c1ccccc1 | inactive | 
c1ccc(-c2nc3ccccn3c2NCc2ccc3c(c2)OCO3)cc1 | 3.98 µM (active) | 
CS(=O)(=O)N1CCN(c2ccc([N+](=O)[O-])c(NCc3ccccc3)c2)CC1 | inactive | 
COc1ccc(CNc2nc3ccccc3n2Cc2ccccc2)cc1OC | 0.794 µM (active) | 
COCCCNC(=O)Cn1nc(-c2ccccc2OC)ccc1=O | inactive | 
CC(=O)c1ccc(S(=O)(=O)NC(=O)NC2CCCCC2)cc1 |  | -0.444% [at 25.6 µM] (inactive)
NNC(=O)[C@@H](O)[C@H](O)[C@H](O)CO |  | 17.4% [at 11.4 µM] (inactive)
COc1ccc(-n2c(=O)cnc3cnc(OC)nc32)cc1 | inactive | 
O=C(O)Cc1cc2ccccc2nc1C(=O)O | inactive | 
NC(=O)CN1CCN(c2nc(-c3ccc(F)cc3)cs2)CC1 | inactive | 
COC(=O)c1cc(NC(=O)CC2NC3CCCCC3NC2=O)cc(C(=O)OC)c1 (configuration not stated) | inactive | 
CN1Cc2c(N)cccc2[C@H](c2ccccc2)C1 | 31.6 µM (active) and 6.31 µM (active) | 
O=S(=O)(c1cnccc1N1CCN(CCO)CC1)N1CCCC1 |  | 10% [at 11.4 µM] (inactive)
CCC(=O)[C@@]1(C)[C@H](C)C[C@@H]2[C@@H]3CCC4=CC(=O)C=C[C@@]4(C)[C@H]3[C@H](O)C[C@]21C |  | 3.11% [at 25.6 µM] (inactive)
O=Nc1c(-c2c(O)[nH]c3ccccc23)[nH]c2ccccc12 | inactive | 
C/C(CC(=O)Nc1ccccn1)=N\NC(=O)C(=O)Nc1cccc(Cl)c1C | inactive | 

SMILES | AC50 | activity, negative = inhibition
Cc1ccc(C(=O)C(OC(=O)CN2C(=O)c3ccccc3C2=O)c2ccccc2)cc1 (configuration not stated) | inactive | 
Cc1c(NC(=O)C23CC4CC(CC(C)(C4)C2)C3)c(=O)n(-c2ccccc2)n1C | inactive | 
CC1=CC(=O)CC(C)(C)[C@]1(O)/C=C\C(C)=C\C(=O)O |  | 11.4% [at 11.4 µM] (inactive)
Cc1ccccc1NC(=O)C1CC(=O)N(c2ccc3c4c(cccc24)CC3)C1 (configuration not stated) | inactive | 
CC(C)c1nnc(NC(=O)c2sc3ccccc3c2Cl)s1 | inactive | 
OC[C@@H]1NC[C@@H](O)[C@H]1O | inactive | 
N#Cc1cccc(-c2ccc3ncnc(N4CCNCC4)c3c2)c1 | inactive | 
CCCS(=O)(=O)N1CCN(CC2CC=CCC2)CC1 (configuration not stated) | 1.12 µM (active) | 
CC[C@H]1C(=O)OC[C@H]1Cc1cncn1C | inactive | 
O=C(CCN1C(=O)C2C3C=CC(C3)C2C1=O)N1CCN(c2cccc(Cl)c2)CC1 (configuration not stated) | inactive | 
CCCNC(=O)OC[C@@H]1O[C@H](CCO/N=C\C[C@H]2C=C[C@H](OC(C)=O)[C@@H](COC(C)=O)O2)C=C[C@@H]1Oc1ccc(OC)cc1 |  | -15.6% [at 11.4 µM] (inactive)
NC[C@H]1O[C@H](n2cnc3c(N)ncnc32)C[C@@H]1O |  | 8.01% [at 11.4 µM] (inactive)
CO[C@@H]1COC(=O)C/C=C\[C@@H](C)COC(=O)[C@H](Cc2ccccc2)NC(=O)C/C=C\[C@H]1C |  | -17% [at 11.4 µM] (inactive)
Cc1ccc(-n2c(C)cc(C(=O)CSc3n[nH]c(N)n3)c2C)cc1 | inactive | 
NCCSc1nc(-c2ccccc2)c(-c2ccccc2)o1 |  | 5.57% [at 11.4 µM] (inactive)
O=C(O)C1CCCCC1C(=O)Nc1cc(Cl)ccc1Cl (configuration not stated) | inactive | 
CCC(C)[C@H](NC(=O)Nc1ccc(Oc2ccccc2)cc1)C(=O)O (some centres not stated) | inactive | 
Cc1ccc(NC(=O)CCC(=O)NNS(=O)(=O)c2ccccc2)c(C)c1 | inactive | 
Cc1cccc(CNc2ncnc3ccc(-c4cccc(C#N)c4)cc23)c1 | inactive | 
Cc1ccc(C(=O)COC(=O)c2ccc3c(c2)C(=O)N(c2cccc4ncccc24)C3=O)cc1C | inactive | 
Cc1cnc(CNc2ccnc(-c3c(C)noc3C)n2)cn1 | inactive | 
Cc1cccc(-n2cccc2)c1C#N | inactive | 
O=[N+]([O-])c1ccc(N2CCC(=NOCc3ccc(Cl)cc3)CC2)cc1 | inactive | 

SMILES | AC50 | activity, negative = inhibition
CC1(C)C(=O)NC2=C1C(=O)C(=O)c1ccccc12 | 2.51 µM (active) | 
O=C(O)CNC(=O)[C@@H](CS)Cc1ccccc1 |  | -0.986% [at 25.6 µM] (inactive)
Cc1ccc(S(=O)(=O)NC(=O)OC23COCN2COC3)cc1 |  | 18.1% [at 11.4 µM] (inactive)
NC[C@@H](O)CSCc1ccc(Cl)cc1 | 3.16 µM (active) | 
Clc1ccc(Cc2nc(-c3cccnc3)no2)cc1 | 1.78 µM (active) | 
c1cncc(-c2cccnc2)c1 | inactive | 
Cc1ccc(NC(=O)CCC(=O)NNC(=O)c2cccs2)c(C)c1 | inactive | 
N[C@H](C(=O)O)c1nn[nH]n1 | inactive | 
O=C1C[C@@H](O)[C@@H](O)[C@H]2[C@@H]3C(=O)N(c4cccc(Oc5ccccc5)c4)C(=O)[C@@H]3CC[C@H]12 |  | -10.1% [at 11.4 µM] (inactive) and -0.87% [at 11.4 µM] (inactive)
CCNc1ncc2nc(-c3cccc(C#N)c3)c(=O)n(CCC#N)c2n1 | 0.0316 µM (active) | 
Cc1cccc(OC(=O)CN2C(=O)C3C4CCC(C4)C3C2=O)c1C (configuration not stated) | inactive | 
CCCCSCc1nc2nc(Cl)c(Cl)nc2[nH]1 |  | -12.2% [at 11.4 µM] (inactive)
Cc1cccc(OCC(=O)N2CCC(N3CCCCCC3)CC2)c1 | 4.47 µM (active) | 
COc1cccc(Cn2c(=O)c(-c3cn(C)c4ccccc34)nc3cnc(N4CCOCC4)nc32)c1 | inactive | 
Cc1ccc(N[C@H](c2ccccc2)c2ccc3cccnc3c2O)cc1 |  | -11.8% [at 11.4 µM] (inactive)
COCCn1c(=O)cnc2cnc(Nc3cccc(OC)c3)nc21 | inactive | 
CCN(CC(=O)Nc1ccc2c(c1)OCCO2)C(=O)c1cccc(S(=O)(=O)N2CCOCC2)c1 | inactive | 
c1csc(CNc2nc(-c3ccoc3)nc3ccccc23)c1 | 3.98 µM (active) | 
CN1CCN(CCCNC(=O)c2ccc(CSCc3cccc(Cl)c3)o2)CC1 | 10 µM (active) | 
CCN(CC)S(=O)(=O)c1ccc(OC)c(NC(=O)CSc2ccccc2)c1 | inactive | 
CCOc1ccc(N2CC(C(=O)NCc3cccc(C)c3)CC2=O)cc1 (configuration not stated) | inactive | 
COc1cc2c(cc1NC(=O)Nc1ccccc1)oc1ccccc12 | 10 µM (active) | 
CC[C@@H]1CC(=O)N(SC[C@H](N)C(=O)O)C1=O |  | 7.85% [at 11.4 µM] (inactive)

SMILES | AC50 | activity, negative = inhibition
COCC(=O)N1CCC2(CCCN(c3ccncc3)C2)CC1 | inactive | 
CCC(C)NS(=O)(=O)c1ccc(OCC(=O)Nc2ccc3c(c2)OCCO3)cc1 (configuration not stated) | inactive | 
COCC(=O)N1CCC2(CCN(Cc3ccncc3)CC2)CC1 | 6.31 µM (active) | 
COc1ccc(NC(=O)C23CC4CC(C2)CC(n2cnc(Br)n2)(C4)C3)c(C)c1 | inactive | 
CCC(CC)C(=O)Nc1c2c(nn1-c1ccc(OC)cc1)CS(=O)(=O)C2 | inactive | 
CC1=C(\C=C/C(C)=C/C=C\C(C)=C\C(=O)O)C(C)(C)CCC1 | inactive and 2 µM (active) | 
CCn1c(COc2ccccc2)nnc1SCC(=O)c1cccc([N+](=O)[O-])c1 | inactive | 
C[C@H](N[C@@H](C)COc1ccccc1)[C@H](O)c1ccc(O)cc1 | 0.316 µM (active) | 
CCCOc1ccc(/C=C/C(=O)Nc2ccc([N+](=O)[O-])cc2C)cc1OC | inactive | 
O=C(CCc1ccccc1)NNC(=S)NC(=O)c1ccccc1 | inactive | 
O=C(NCCCn1ccnc1)c1ccc(Br)c(S(=O)(=O)N2CCOCC2)c1 | 0.316 µM (active) | 
COCCNC(=O)c1onc(CSc2ccccc2F)c1C(=O)O | inactive | 
COc1cc(C2C(C#N)=C(N)N(Nc3ccccc3)C3=C2C(=O)CC(C)(C)C3)ccc1OCc1ccccc1 (configuration not stated) | inactive | 
O=C(Oc1oc(-c2ccco2)nc1C=Nc1ccc(Cl)cc1)c1ccco1 | inactive | 
CS(=O)(=O)N1CCC2(CC1)CN(C(=O)Nc1ccccc1)C2 | inactive | 
CN(C(=O)CCCOc1ccc2[nH]c(=O)ccc2c1)C1CCCCC1 | inactive | 
COc1cc(/C=N\Nc2ccc([N+](=O)[O-])cc2)ccc1OCC(=O)Nc1ccc(C)c(C)c1 | inactive | 
Nc1c(C(=O)NCc2ccccc2)sc2nc3c(cc12)C(=O)CCC3 | inactive | 
O=C(Nc1ccccc1)/C(=C\c1ccncc1)NC(=O)c1ccccc1 | inactive | 
CCOC(=O)CNC(=O)c1cccnc1 | inactive | 
CC1CCN(c2ccc(NC(=S)NC(=O)c3ccco3)cc2)CC1 | inactive | 
COc1ccc(OC)c(NC(=O)[C@H]2CC=CC[C@H]2C(=O)O)c1 | inactive | 
C[N+]1(C)CCO[C@](O)(c2ccccc2)C1 |  | 0.284% [at 11.4 µM] (inactive)
